From the supplement of paper PMC6897291

Tested on: U-2932
Assay: growth inhibition by drug alone (1 - RLU/untreated control) (fraction); higher = stronger inhibition
Details: 177Lu-lilotomab satetraxetan 0 ug/ml
Method: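 U-2932 ABC-DLBCL cells were pretreated or not for 18 h with 1 ug/ml 177Lu-lilotomab satetraxetan (600 MBq/mg), washed and seeded (3000 cells/well) on 384-well plates pre-printed with the Selleck Cambridge Cancer Compound library. Viability was read by RealTime-Glo luminescence on days 3-6 after seeding. Effect = 1 - RLU/mean RLU of the 48 untreated no-drug control wells per plate; Bliss score = (M-E)/(1-Fa), with E the expected Bliss-additive effect.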

CN1CCC(CNc2ccc3ncc(-c4cccc(OC(F)(F)F)c4)n3n2)CC1 [SGI-1776 free base]
growth inhibition by drug alone (10 nM, time (day): 3): 0.04
growth inhibition by drug alone (10 nM, time (day): 4): 0.0462
growth inhibition by drug alone (10 nM, time (day): 5): -0.0159
growth inhibition by drug alone (10 nM, time (day): 6): -0.415
growth inhibition by drug alone (1000 nM, time (day): 3): 0.131
growth inhibition by drug alone (1000 nM, time (day): 4): 0.115
growth inhibition by drug alone (1000 nM, time (day): 5): 0.0463
growth inhibition by drug alone (1000 nM, time (day): 6): -0.00407

CC(c1cc2ccccc2s1)N(O)C(N)=O (stereo not given) [Zileuton]
growth inhibition by drug alone (10 nM, time (day): 3): 0.0373
growth inhibition by drug alone (10 nM, time (day): 4): 0.016
growth inhibition by drug alone (10 nM, time (day): 5): -0.0853
growth inhibition by drug alone (10 nM, time (day): 6): -0.151
growth inhibition by drug alone (1000 nM, time (day): 3): -0.0669
growth inhibition by drug alone (1000 nM, time (day): 4): -0.0105
growth inhibition by drug alone (1000 nM, time (day): 5): -0.0851
growth inhibition by drug alone (1000 nM, time (day): 6): -0.12

Nc1cccc2c1CN(C1CCC(=O)NC1=O)C2=O (stereo not given) [Lenalidomide]
growth inhibition by drug alone (10 nM, time (day): 3): 0.0697
growth inhibition by drug alone (10 nM, time (day): 4): 0.0182
growth inhibition by drug alone (10 nM, time (day): 5): -0.0235
growth inhibition by drug alone (10 nM, time (day): 6): 0.0966
growth inhibition by drug alone (1000 nM, time (day): 3): 0.122
growth inhibition by drug alone (1000 nM, time (day): 4): 0.186
growth inhibition by drug alone (1000 nM, time (day): 5): 0.18
growth inhibition by drug alone (1000 nM, time (day): 6): 0.309

C[C@]12CC[C@H](O)CC1=CC[C@@H]1[C@@H]2CC[C@]2(C)C(c3cccnc3)=CC[C@@H]12 [Abiraterone (CB-7598)]
growth inhibition by drug alone (10 nM, time (day): 3): 0.158
growth inhibition by drug alone (10 nM, time (day): 4): 0.102
growth inhibition by drug alone (10 nM, time (day): 5): -0.102
growth inhibition by drug alone (10 nM, time (day): 6): -0.0433
growth inhibition by drug alone (1000 nM, time (day): 3): 0.0352
growth inhibition by drug alone (1000 nM, time (day): 4): -0.0224
growth inhibition by drug alone (1000 nM, time (day): 5): -0.154
growth inhibition by drug alone (1000 nM, time (day): 6): -0.164

Cc1oc(S(=O)(=O)N2CCCCC2)cc1NC(=O)Nc1ccccc1
growth inhibition by drug alone (10 nM, time (day): 3): 0.104
growth inhibition by drug alone (10 nM, time (day): 4): 0.0184
growth inhibition by drug alone (10 nM, time (day): 5): -0.0595
growth inhibition by drug alone (10 nM, time (day): 6): -0.0798
growth inhibition by drug alone (1000 nM, time (day): 3): -0.0127
growth inhibition by drug alone (1000 nM, time (day): 4): 0.0108
growth inhibition by drug alone (1000 nM, time (day): 5): -0.117
growth inhibition by drug alone (1000 nM, time (day): 6): -0.249
